Reference: PubChem BioAssay (NCI)
The panel holds about 83,000 compounds, 20% with a hit somewhere; the sample as a whole holds those more often.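 Note: values are percent growth. 100 is the growth of untreated cells, values between 100 and 0 indicate rising inhibition; between -100 and 0 indicates cell death.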 Calls of active or inactive are those of the source. Rule for the calls: active = growth percent below 10; inactive = the rest.

Test system: HOP-92 NSCLC
Assay: NCI-60 one-dose screen, 48 h (100 = growth as untreated, 0 = no growth, -100 = all killed)
Details: 10 µM unless noted

SMILES	growth
NC(=O)CC1C=CCC1 (stereo not drawn)	106% (inactive)
CC(=O)Nc1ccc(C=Nc2ccc3ccccc3c2)cc1	81.6% (inactive)
O=[N+]([O-])c1ccc(O)c(-c2nc3ccccc3s2)c1	-5.6% (active)
CCOC(=O)c1nn(C2CCCCO2)c2ccc(NC(=O)Cn3nnc4ccccc43)cc12 (stereo not drawn)	111% (inactive)
COC(=O)c1cc2c(=O)[nH]cc3c2c(n1)CCC3	76.8% (inactive)
CCCCCn1c(C)cc(/C=C\c2ccc3cc(C)ccc3[n+]2C)c1C	-64% (active)
O=c1[nH]c2cc(Cl)c(Cl)cc2n2cc3ncccc3c12	87.3% (inactive)
c1nc(N2CCOCC2)c2[nH]ccc2n1	69.8% (inactive)
CCCC[C@@H](C=O)NC(=O)[C@H](CC(C)C)NC(=O)[C@H](CC(C)C)NC(=O)OCc1ccccc1	-35.2% (active)
CNC(=O)c1cc(Oc2ccc3nc(NC(=O)c4ccc5ncccc5c4)sc3c2)ccn1	110% (inactive)
CC(C)(C)OC(=O)N1C=C/C(=C\Cn2cc(-c3ccccc3)nn2)CC1	62.9% (inactive)
CC[C@@H]1NC(=O)[C@@H]2CCCCN2C(=O)[C@@H]2CCCN2C(=O)[C@@H](NC(=O)[C@H](Cc2cc(F)cc(F)c2)NC(=O)Nc2ccc(C3CC3)cc2F)[C@H](C)OC(=O)[C@@H]2C[C@@H](C)CN2C1=O	-3.81% (active)
CCCSc1nc(N)nc2nc[nH]c12	91.9% (inactive)
O=C(Nc1ccc(F)cc1)c1ccccc1	119% (inactive)
COc1ccc(-c2ccc(NNC(=O)c3ccc(F)cc3)nn2)cc1OC	8.49% (active)
COc1ccc(C(=O)CSc2nnc(-c3cc(-c4ccccc4)nc4ccccc34)o2)cc1	113% (inactive)
O=C(O)c1cc([N+](=O)[O-])ccc1Br	91.4% (inactive)
O=C(Nc1ccc(Oc2ccc(F)cc2)c(Cl)c1)c1cccnn1	66.5% (inactive)
Cc1cc(-c2ccc(N=Nc3c(S(=O)(=O)O)cc4cc(S(=O)(=O)O)cc(N)c4c3O)c(C)c2)ccc1N=Nc1cc(S(=O)(=O)O)c2ccccc2c1O	89.6% (inactive)

SMILES	growth
COc1cc2c(cc1OCCCN1CCN(CCCOc3cc4c(cc3OC)C(=O)N3C[C@H](F)C[C@H]3C=N4)CC1)N=C[C@@H]1C[C@@H](F)CN1C2=O	-6.06% (active)
Cc1nc(Cl)cc(N(c2cc(Cl)nc(C)n2)c2ncc(C(=O)Nc3c(C)cccc3Cl)s2)n1	-33.5% (active)
Cn1cc(-c2noc(-c3cn(C)c4ncc(Br)cc34)n2)c2cc(Cl)ccc21	76.7% (inactive)
C=C(C)[C@@H]1CC[C@]2(C(N)=O)CC[C@]3(C)[C@H](CC[C@@H]4[C@@]5(C)C/C(=C/c6cccnc6)[C@H](O)C(C)(C)[C@@H]5CC[C@]43C)[C@@H]12	23.4% [100 µM] (inactive)
Nc1nc(Nc2ccccc2)c2ncn(Cc3ccc4c(c3)OCO4)c2n1	63.9% (inactive)
C[n+]1c2ccccc2nc2c(N)cc(N)cc21	84.2% (inactive)
CCOC(=O)c1cc(C(=O)c2ccc(OC)c(OC)c2)n2ccc(-c3ccccn3)cc12	41.6% (inactive)
O=C(NNc1ccc(-c2ccccc2)nn1)c1ccccc1	91.6% (inactive)
CCOC(=O)c1nc2c3ccccc3ccn2c1C(=O)OC	103% (inactive)
c1cc2ccc3cc2cc1CNCCN1CCNCc2ccc4ccc(cc4c2)CNCCN(CCNC3)CCNCc2ccc3ccc(cc3c2)CNCC1	-17.9% (active)
Cn1cc(-c2nnc(-c3cn(C)c4ncc(Br)cc34)s2)c2cc(Br)ccc21	57.2% (inactive)
O=C1/C(=C/c2cccc(OCc3ccccc3)c2)Oc2cc(OCCN3CCCCC3)ccc21	46.9% (inactive)
CN(Cc1cccc(C(F)(F)F)c1)C(=O)[C@@H](CC(=O)N1CCC(N2CCCCC2)CC1)N1C(=O)[C@@H](N2C(=O)OC[C@@H]2c2ccccc2)[C@H]1/C=C/c1ccccc1	58.7% (inactive)
Cc1cc(NN=C(c2ccc(O)cc2)c2ccc(O)cc2)c([N+](=O)[O-])cc1[N+](=O)[O-]	40% (inactive)
CCOC(=O)CCC[P+](c1ccccc1)(c1ccccc1)c1ccccc1	71.4% (inactive)
CCN(CC)c1ccc(/C=C/c2ccc3cc(C)ccc3[n+]2CC)cc1	-17.5% (active)
O=C(N/N=C/c1ccc([N+](=O)[O-])cc1)c1ccc(Br)o1	101% (inactive)
CC(C)C1=NOC(=O)C1=Cc1cn(-c2ccccc2)nc1-c1ccc(Br)cc1	83.1% (inactive)
COc1ncnc2c(-c3ccccc3)cn(COCc3ccccc3)c12	-0.37% (active)
